Experimental data published in PubChem BioAssay (Tox21).
Values joined by “and” are separate entries in the source; they are usually repeats but may differ in a detail not shown here. Identical values can stand only once. Records with an inconclusive call do not appear. A structure can be active in one record and inactive in another. Active and inactive are the calls of the source. Unless noted, calls follow the shape of the full dose curve.

Key:
[1] = qHTS assay to identify small molecule antagonists of the sonic hedgehog signaling (Shh) pathway (AID 1259369); also: nearly all actives have a fitted effect of over 45% in size; also: potency is read from the fitted curve at half-maximal effect
In short: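 NIH/3T3-derived 3T3Gli1-Luc cells with stably integrated Gli1-Luc reporter were preincubated 4hr at 37 C, then given compounds in DMSO plus Shh conditioned medium and incubated 24hr. Firefly luciferase luminescence read after 30min reagent at room temperature.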

[2] = qHTS assay to identify small molecule agonists of the androgen receptor (AR) signaling pathway in the presence of an antagonist - cell viability counter screen (AID 1259379; active = well fitted curve in the direction sought with a large enough effect in the repeat runs; an effect the other way counts as inactive or inconclusive; also: nearly all actives have a fitted effect of over 25% in size; also: potency is read from the fitted curve at half-maximal effect)
In short: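 MDA-kb2 human breast carcinoma cells (stable MMTV-luciferase, AR/GR responsive) were seeded 3,000 cells/well, pre-incubated 5 hr at 37C without CO2, then given 3.0uM nilutamide and compounds at 15 concentrations for 16 hr. Viability was read by CellTiter-Fluor fluorescence.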

[3] = qHTS assay to identify small molecule antagonists of the estrogen receptor beta (ER-beta) signaling pathway - cell viability counter screen (AID 1259382; active = well fitted curve in the direction sought with a large enough effect in the repeat runs; an effect the other way counts as inactive or inconclusive; also: nearly all actives have a fitted effect of over 55% in size; also: potency is read from the fitted curve at half-maximal effect)
In short: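 ER-beta-UAS-bla HEK293T cells (2,000/well, 2% charcoal-stripped FBS) were pre-incubated 6 hr at 37C, then given compound plus 1nM final 17-beta-estradiol for 16 hr. Viability was read in the same wells by CellTiter-Glo luminescence after 30 min at room temperature.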

[4] = target: Estrogen receptor (Homo sapiens) (UniProt P03372); assay: qHTS assay to identify small molecule agonists of the estrogen receptor alpha (ER-alpha) signaling pathway in the presence of an antagonist (AID 1259383); also: nearly all actives have a fitted effect of over 15% in size; also: potency is read from the fitted curve at half-maximal effect; as to activation: top concentration of the series differs between compounds
In short: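 VM7Luc4E2 cells (endogenous full-length ER-alpha, 4×ERE-luciferase) were precultured 5 days in phenol red-free medium with 10% charcoal-stripped FBS, given 10.0nM ICI-182,780 (final), then treated with compounds at 15 concentrations for 22hr at 37C; luminescence read with ONE-Glo.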

[5] = qHTS assay to identify small molecule agonists or antagonists of the thyroid stimulating hormone receptor (TSHR) signaling pathway - wild type cell line counter screen (AID 1259384)
In short: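 Wild-type Hek293 cells, 800/well, 18 h at 37C, then compound with Ro20-1724 for 30 min RT. cAMP by HTRF (cAMP-d2/anti-cAMP cryptate), 1 h RT, fluorescence read. 15 concentrations, triplicates.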

[6] = target: Thyrotropin receptor (Homo sapiens) (UniProt P16473); assay: qHTS assay to identify small molecule antagonists of the thyroid stimulating hormone receptor (TSHR) signaling pathway (AID 1259385); also: nearly all actives have a fitted effect of over 20% in size
In short: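 TSHR-HEK293 cells (800/well) plated 18 h, then compounds with Ro20-1724 and TSH at 1.5 ng/mL final, 30 min at room temperature. cAMP quantified by HTRF (cAMP-d2/anti-cAMP-cryptate, 1 h); 15 concentrations in triplicate.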

[7] = target: Estrogen receptor beta (Homo sapiens) (UniProt Q92731); assay: qHTS assay to identify small molecule agonists of the estrogen receptor beta (ER-beta) signaling pathway (AID 1259377; active = well fitted activation curve with a large enough effect in the signal ratio in the repeat runs, not every such curve was filed as active; the % refers to the signal ratio)
In short: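 In HEK293T cells bearing a UAS-beta-lactamase reporter under ER-beta control, DMSO-delivered compounds were incubated for 16 hr at 37C. Activity was detected as fluorescence 2 hours after LiveBLAzer B/G FRET substrate addition.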

[8] = target: Estrogen receptor beta (Homo sapiens) (UniProt Q92731); assay: qHTS assay to identify small molecule antagonists of the estrogen receptor beta (ER-beta) signaling pathway (AID 1259378; active = well fitted inhibition curve with a large enough effect in the signal ratio in the repeat runs, not every such curve was filed as active; the % refers to the signal ratio; also: potency is read from the fitted curve at half-maximal effect)
In short: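 ER-beta-UAS-bla HEK293T cells in 2% charcoal-stripped FBS medium treated with compound plus 1nM final 17-beta-estradiol for 16 hr at 37C. Beta-lactamase reporter read by FRET substrate fluorescence after 2 hours at room temperature.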

[9] = qHTS assay to identify small molecule agonists of the estrogen receptor beta (ER-beta) signaling pathway - cell viability counter screen (AID 1259380; active = well fitted curve in the direction sought with a large enough effect in the repeat runs; an effect the other way counts as inactive or inconclusive; also: nearly all actives have a fitted effect of over 30% in size; also: potency is read from the fitted curve at half-maximal effect)
In short: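 ER-beta-UAS-bla HEK293T cells in medium with 2% charcoal-stripped FBS were preincubated 6 hr at 37C, dosed with compound in DMSO for 16 hr, then after the bla read, CellTiter-Glo was added for 30 min at room temperature; luminescence recorded.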

[10] = target: Androgen receptor (Homo sapiens) (UniProt P10275); assay: qHTS assay to identify small molecule agonists of the androgen receptor (AR) signaling pathway in the presence of an antagonist (AID 1259381); also: nearly all actives have a fitted effect of over 15% in size
In short: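 MDA-kb2 human breast carcinoma cells carrying an MMTV-luciferase reporter (AR- and GR-responsive) were treated with compounds at 15 concentrations plus 3.0uM final nilutamide for 16hr at 37C without CO2; luminescence was read after ONE-Glo addition.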

Measured: Potency

Chain of Thyrotropin receptor (Homo sapiens) (P16473 whole entry, looked up): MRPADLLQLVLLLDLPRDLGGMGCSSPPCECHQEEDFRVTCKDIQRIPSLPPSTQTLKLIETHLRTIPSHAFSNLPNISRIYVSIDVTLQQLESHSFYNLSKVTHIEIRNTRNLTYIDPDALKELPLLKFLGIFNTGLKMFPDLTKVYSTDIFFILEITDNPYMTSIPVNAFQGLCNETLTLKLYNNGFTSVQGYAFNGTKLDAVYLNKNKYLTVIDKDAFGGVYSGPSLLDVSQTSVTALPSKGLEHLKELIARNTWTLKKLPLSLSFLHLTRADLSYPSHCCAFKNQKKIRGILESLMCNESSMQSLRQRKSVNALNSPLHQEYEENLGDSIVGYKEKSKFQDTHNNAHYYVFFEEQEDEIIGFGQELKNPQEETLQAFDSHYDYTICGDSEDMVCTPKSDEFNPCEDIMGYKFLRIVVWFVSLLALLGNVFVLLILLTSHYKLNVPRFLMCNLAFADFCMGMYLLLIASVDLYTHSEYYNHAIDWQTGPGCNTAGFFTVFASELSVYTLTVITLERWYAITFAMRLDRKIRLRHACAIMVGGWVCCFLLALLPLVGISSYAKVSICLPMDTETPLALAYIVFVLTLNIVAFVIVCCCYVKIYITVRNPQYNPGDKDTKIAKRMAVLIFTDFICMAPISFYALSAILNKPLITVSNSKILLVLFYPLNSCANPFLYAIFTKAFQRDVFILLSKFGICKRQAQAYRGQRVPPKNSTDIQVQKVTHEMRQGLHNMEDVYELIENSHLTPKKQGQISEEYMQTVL
Chain of Estrogen receptor beta (Homo sapiens) (Q92731 whole entry, looked up): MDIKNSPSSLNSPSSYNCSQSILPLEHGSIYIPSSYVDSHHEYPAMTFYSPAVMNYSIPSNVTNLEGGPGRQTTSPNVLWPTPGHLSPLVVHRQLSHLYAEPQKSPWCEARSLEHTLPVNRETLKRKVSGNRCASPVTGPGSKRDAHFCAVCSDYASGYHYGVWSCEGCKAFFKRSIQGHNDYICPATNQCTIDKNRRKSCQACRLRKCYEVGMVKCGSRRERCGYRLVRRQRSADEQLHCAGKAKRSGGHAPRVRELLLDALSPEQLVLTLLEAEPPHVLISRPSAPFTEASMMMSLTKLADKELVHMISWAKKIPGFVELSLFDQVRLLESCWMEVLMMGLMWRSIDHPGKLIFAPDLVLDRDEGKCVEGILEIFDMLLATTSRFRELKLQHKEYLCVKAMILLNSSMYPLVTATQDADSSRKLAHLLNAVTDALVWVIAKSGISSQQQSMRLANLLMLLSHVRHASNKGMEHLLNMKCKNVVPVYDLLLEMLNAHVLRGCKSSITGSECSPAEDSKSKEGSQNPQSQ
Chain of Estrogen receptor (Homo sapiens) (P03372 whole entry, looked up): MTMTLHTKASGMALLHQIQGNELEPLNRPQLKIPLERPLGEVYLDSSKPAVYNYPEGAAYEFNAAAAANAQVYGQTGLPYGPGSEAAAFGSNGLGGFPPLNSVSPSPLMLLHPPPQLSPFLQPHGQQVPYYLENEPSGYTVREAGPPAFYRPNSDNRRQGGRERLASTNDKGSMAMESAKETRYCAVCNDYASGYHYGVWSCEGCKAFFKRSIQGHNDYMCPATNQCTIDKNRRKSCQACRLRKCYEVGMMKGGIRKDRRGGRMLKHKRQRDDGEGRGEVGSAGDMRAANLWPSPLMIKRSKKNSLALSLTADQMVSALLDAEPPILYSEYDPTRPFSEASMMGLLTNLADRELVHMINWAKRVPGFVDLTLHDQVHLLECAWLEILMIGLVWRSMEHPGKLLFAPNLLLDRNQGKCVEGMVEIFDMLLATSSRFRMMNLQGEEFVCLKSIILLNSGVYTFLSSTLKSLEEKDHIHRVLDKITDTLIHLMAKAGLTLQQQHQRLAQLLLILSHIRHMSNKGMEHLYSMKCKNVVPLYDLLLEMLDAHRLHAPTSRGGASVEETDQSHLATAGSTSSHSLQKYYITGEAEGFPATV
Chain of Androgen receptor (Homo sapiens) (P10275 whole entry, looked up): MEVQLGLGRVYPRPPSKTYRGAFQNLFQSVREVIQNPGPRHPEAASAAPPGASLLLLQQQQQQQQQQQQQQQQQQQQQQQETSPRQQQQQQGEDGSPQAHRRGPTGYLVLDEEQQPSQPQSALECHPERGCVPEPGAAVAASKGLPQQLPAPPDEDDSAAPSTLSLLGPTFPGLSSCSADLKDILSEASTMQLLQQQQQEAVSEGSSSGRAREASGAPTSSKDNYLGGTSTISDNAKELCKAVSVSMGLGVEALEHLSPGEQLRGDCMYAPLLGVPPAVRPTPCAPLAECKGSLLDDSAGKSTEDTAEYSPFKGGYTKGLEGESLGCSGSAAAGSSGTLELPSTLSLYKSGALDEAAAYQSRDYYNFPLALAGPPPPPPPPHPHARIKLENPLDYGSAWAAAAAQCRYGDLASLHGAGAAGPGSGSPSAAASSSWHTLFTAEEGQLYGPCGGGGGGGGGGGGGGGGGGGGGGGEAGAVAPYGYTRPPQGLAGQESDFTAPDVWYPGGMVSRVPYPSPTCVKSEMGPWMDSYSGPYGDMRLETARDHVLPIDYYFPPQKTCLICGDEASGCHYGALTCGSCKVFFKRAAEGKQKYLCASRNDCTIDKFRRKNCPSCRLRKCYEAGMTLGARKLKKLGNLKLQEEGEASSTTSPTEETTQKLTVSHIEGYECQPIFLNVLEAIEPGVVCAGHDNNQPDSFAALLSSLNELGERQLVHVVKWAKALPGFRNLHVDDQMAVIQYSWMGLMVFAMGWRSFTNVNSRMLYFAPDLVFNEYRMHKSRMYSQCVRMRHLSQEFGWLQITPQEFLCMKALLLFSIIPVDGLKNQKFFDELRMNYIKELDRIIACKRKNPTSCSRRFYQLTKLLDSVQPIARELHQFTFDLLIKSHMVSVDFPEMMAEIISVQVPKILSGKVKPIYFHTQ

CCN(CC)c1ccc2c(C)cc(=O)oc2c1
active: [1] 24.5 µM and 54.5 µM
inactive: [2] | [3] | [4] | [5] | [6]

Oc1c(Cl)cc(Cl)cc1Sc1cc(Cl)cc(Cl)c1O
inactive: [7] | [4] | [5] | [6]
active: [8] 27.8 µM and 7.7 µM | [9] 54.6 µM and 61.1 µM | [3] 30.7 µM and 54.5 µM

CCOc1ccc2c(c1)C(C)=CC(C)(C)N2
not listed: [1] | [7] | [8]
inactive: all other assays above

NC12CC3CC(CC(C3)C1)C2
inactive: [2] | [9] | [3]

CC1=C(C=O)C(C)(C)CC=C1
inactive: [2] | [9] | [3] | [6]

[Cl][In]([Cl])[Cl]
inactive: [2] | [3] | [4]

c1ccc2c(c1)CCCC2C1=NCCN1 (centres undefined)
inactive: [2] | [9] | [3] | [4] | [6]

NC(N)=NC(=O)Cc1c(Cl)cccc1Cl
inactive: [1] | [2] | [9] | [3] | [5] | [6]

c1cc(C(c2ccc(OCC3CO3)cc2)C(c2ccc(OCC3CO3)cc2)c2ccc(OCC3CO3)cc2)ccc1OCC1CO1 (centres undefined)
inactive: [1] | [2] | [3] | [4] | [6]

COc1ccc(COC(C)=O)cc1
inactive: [1] | [2] | [9] | [3] | [6]

O=C(Nc1ccccc1SSc1ccccc1NC(=O)c1ccccc1)c1ccccc1
inactive: [3] | [4] | [5] | [6]
active: [1] 4.88 µM and 5.45 µM

CCc1cc(C(C)(C)C)c(O)c(C(C)(C)C)c1
inactive: [1] | [2] | [9] | [3] | [6]

CC[C@]1(O)C[C@@H]2CN(CCc3c([nH]c4ccccc34)[C@@](C(=O)OC)(c3cc4c(cc3OC)N(C)[C@H]3[C@@](O)(C(=O)OC)[C@H](OC(C)=O)[C@]5(CC)C=CCN6CC[C@]43[C@@H]65)C2)C1
active: [1] 37.6 nM
inactive: [2] | [9] | [3] | [5] | [6]

CC(COc1ccccc1)N(CCCl)Cc1ccccc1 (centres undefined)
inactive: [3] | [5] | [6]
43.3 µM (active) and inactive: [1]
active: [2] 55 µM and 61.1 µM | [9] 54.5 µM

c1ccc2cc3c(ccc4ccccc43)cc2c1
inactive: [1] | [2] | [9] | [3] | [5] | [6]

CC(C)(C)NCC(O)COc1ccccc1OCC1CCCO1 (centres undefined)
not listed: [1] | [10]
inactive: all other assays above

COC(=O)[C@H]1[C@H]2C[C@@H]3c4[nH]c5cc(OC)ccc5c4CCN3C[C@H]2C[C@@H](OC(=O)c2cc(OC)c(OC)c(OC)c2)[C@@H]1OC
inactive: [2] | [5] | [6]
active: [1] 12.2 µM and 15.8 µM and 23.7 µM | [9] 8.62 µM and 9.96 µM and 11.9 µM

NNCCc1ccccc1
inactive: [1] | [2] | [9] | [3] | [6]

O=C1OC2(c3ccc(O)cc3Oc3cc(O)ccc32)c2ccccc21
inactive: [1] | [9] | [3] | [4] | [5] | [6]

Nc1ccc2cc3ccccc3cc2c1
active: [4] 1.75 µM and 13.7 µM
inactive: [1] | [2] | [3] | [5] | [6]

O
inactive: [2] | [9] | [3] | [5] | [6]

C=CC(=O)OCCCCCCCC
not listed: [1] | [5] | [10]
inactive: all other assays above

CN(C)c1ccc2nc3ccc(=[N+](C)C)cc-3sc2c1
active: [1] 739 nM and 1.09 µM and 596 nM | [2] 3.3 µM and 6.86 µM and 4.22 µM | [9] 2.08 µM and 27.3 µM and 3.76 µM
inactive: [4]

Cc1cccc2n[nH]nc12
inactive: [1] | [2] | [9] | [3] | [5] | [6]

CCCN[C@H]1CCc2nc(N)sc2C1
inactive: [1] | [2] | [9] | [3] | [5] | [6]

CCCCCC(=O)O[C@]1(C(C)=O)CC[C@H]2[C@@H]3CCC4=CC(=O)CC[C@]4(C)[C@H]3CC[C@@]21C
active: [8] 6.68 µM | [2] 60.7 µM and 29.8 µM
inactive: [7] | [9] | [3] | [4]

CC1COc2c(N3CCN(C)CC3)c(F)cc3c(=O)c(C(=O)O)cn1c23 (centres undefined)
inactive: [1] | [2] | [9] | [3] | [5] | [6]

C#CC(C)(CC)OC(=O)c1ccccc1C(=O)O (centres undefined)
not listed: [1] | [6]
inactive: all other assays above

CCC(C)(C)C(=O)O[C@H]1C[C@@H](C)C=C2C=C[C@H](C)[C@H](CC[C@@H]3C[C@@H](O)CC(=O)O3)[C@H]21
inactive: [7] | [2] | [4] | [5] | [6]
active: [9] 27.3 µM and 13.3 µM | [3] 11.9 µM

CCCCCCCCCCCC[N+](C)(C)C
inactive: [6]
active: [1] 384 nM and 24.3 nM and 6.86 µM | [2] 13.6 µM and 9.69 µM and 13.7 µM | [9] 60.9 µM | [3] 68.6 µM
